# Test results taken from PubChem BioAssay AID651567 (National Center for Advancing Translational Sciences (NCATS), 2012).
# The campaign covered roughly 1,200 compounds. About 10 (0.8%) were called active. About 4% were inconclusive and are not listed. The list comes from a sample in which actives are over-represented; it also holds similar structures and randomly drawn compounds. Values without a mark were called inactive. Calls follow the shape of the dose curve; as a rule, active = well fitted inhibition curve with a large enough effect; inconclusive = small, poorly fitted or top-dose-only effect; inactive = no such curve, though single readings can be large or run the other way.
# Assay: qHTS Assay to Find Inhibitors of Chronic Active B-Cell Receptor Signaling: Hit Validation in OCI-Ly3 Assay
# Conditions: OCI-Ly3 IkB-luciferase reporter, Chroma-Glo luminescence, 4 h; series mostly up to 46.1 µM; activity change, negative = inhibition: at the top concentration
# Excerpt: Diffuse large B-cell lymphoma (DLBCL) is the most common category of non-Hodgkin lymphoma, with ~20,000 new cases per year in the United States. DLBCL should be regarded as a collection of different neoplasms. Microarray gene expression analysis has defined two principal types of DLBCL, named for their similarity to normal B cell stages or activation states: a germinal center B-cell (GCB) type, and an activated B-cell (ABC) type. In ABC-DLBCL, a constitutive high-level activity of the NF-kappaB family of transcription factors has been observed (1) and NF-kappaB target genes are more highly expressed in ABC primary tumors than in GCB tumors. Functional studies have shown a constitutive high-level activity of the IkappaB (inhibitor of kappa-B) kinase (IKK) complex. […] Further analysis of DLBCL primary tumors for NF-kappaB target gene expression imply that although CARD11 is required for constitutive IKK activity in all ABC-DLBCL lines, mutations in CARD11 may be the root cause of IKK activation only in lines or tumors with such mutations. In other words, CARD11 mutations may explain NF-kappaB activation in only 10% of ABC-DLBCL cases. […] This process has been termed 'chronic active BCR signaling' (CABS). The goal of this screen is to find small-molecule inhibitors of the CABS pathway found in ABC-DLBCL lines using a cell-based assay that measures IkappaBalpa stability, which has already been extensively validated in the OCI-Ly3 line (PubChem AID:445; REF: 4). […] Hits from the primary screen were tested in this selectivity secondary assay. NIH Molecular Libraries Probe Production Network [MLPCN] NIH Chemical Genomics Center [NCGC] MLPCN Grant: R03 DA031086 PI Name: Dr. R. Eric Davis
# Cells were seeded in 1536-well plates at 5000 cells/3ul in IMDM medium containing 0.5% FBS, w/o phenol red, L-glutamine, 25 mM HEPES, 3 mg/ml sodium bicarbonate. After centrifugation for 1 min. at 1000 rpm, 23 nl of compounds or DMSO were delivered to each well using a pin tool. Then 1ul 80ng/ml doxycycline was dispensed into white solid 1536-well plates and the plates were incubated at 37C/5% C02 in a cell incubator for 4 hrs. Then 4 ul Chroma-Glo luminescent substrate mix (Promega) was added to each well. The plate was incubated at R.T. for 10-15 min. The plates were measured on a ViewLux plate reader for green luminescence (540/20 nm filter) and red luminescence (618/8 nm filter). The green and red luminescent signals were corrected for red and green luminescence filter overlap using previously determined filter calibration constants (determined using the procedure outlined in the Promega Technical Manual). The %Activity was determined from the ratio of corrected green/red luminescent values. Green luminescent and ratio %Activity was determined by normalizing to the difference in signal between basal cells (0% Activity) and cells incubated with 10 uM of the proteasome inhibitor MG-132 (100% Activity). Red luminescent %Activity was normalized to the difference between red luminesence in basal cells (0%Activity) and zero luminescence (-100% Activity). Concentration-response curves were fitted to the signals arising from the green luminescence (I-kappa-B-alpha-luciferase fusion; IkB-luc) and the red luminescence (unfused luciferase; luc) as well as the calculated ratio. The concentration-effect curves were then classified based on curve quality (r2), response magnitude and degree of measured activity. Compounds were then categorized based on their concentration-response curves for all three datasets (Ikb-luc, luc and ratio).
# % is scaled to controls: 0 for no effect and ±100 for the full control effect; potency is read from the fitted curve at half-maximal effect.
Structure (SMILES),"activity change, negative = inhibition [%]",Potency
Cc1nnc2sc(-c3csc4c3CCCC4)nn12,-0.641,
CCc1ccc(CCC(=O)Nc2sc3c(c2C#N)CCCC3)o1,-1.9,
CC(C)N1C(=O)/C(=C\c2nc3ccccc3c(=O)[nH]2)c2ccccc21,-26.8,
Nc1ccc(C(=O)n2c3ccccc3c3ccccc32)cc1,-4.18,
COc1ccc(C(C)=O)cc1COC(=O)c1ccc(N)c([N+](=O)[O-])c1,-0.216,
COc1c(Br)cc(Br)cc1/C=N/NC(=O)c1cccnc1,-0.0712,
Cc1c(CCC(=O)N[C@@H](CCCNC(N)=O)C(=O)O)c(=O)oc2cc3oc4c(c3cc12)CCCC4,-0.014,
COc1ccc(C(=O)/C=C/c2ccc(OC)c(Cn3nnc4ccccc43)c2)cc1,,16.4 µM (active)
CC(=O)N1c2ccc(C)cc2C(c2ccccc2)CC1C (stereo not given),-2.03,
CCN1C(=O)c2cccc3c(NC(=O)c4ccc(OC)c(OC)c4)ccc1c23,-6.01,
CC1=Nc2cc(C(=O)NCc3ccco3)ccc2Sc2ccc(C)cc21,-2.52,
Oc1[nH]c2c(Cl)cc(Cl)cc2c1N=NC(=S)NCC1CCCO1 (stereo not given),-26.5,
CCOc1cc(/C=C(/C#N)C(=O)Nc2ccc(O)cc2)cc(Br)c1O,-11.9,
CNc1nc(-c2ccc(OC)cc2)c(-c2ccc(OC)cc2)s1,-0.769,
CCOc1ccc(N(CC(=O)Nc2ccccc2OC)S(=O)(=O)c2ccccc2)cc1,-3.72,
Oc1ccccc1/C=N/Nc1ccnc(SCc2ccccc2)n1,0.375,
Cc1c(C(=O)OCC(C)C)[nH]c2c1C(=O)CC(c1cccs1)C2 (stereo not given),-0.184,
COc1cccc(C2NC(=S)NC(C)=C2C(=O)c2ccccc2)c1OC (stereo not given),-1.95,
COc1ccc(OC)c(C2CC(=O)c3c([nH]c(C(=O)OC(C)C)c3C)C2)c1 (stereo not given),-5.41,
O=C(c1ccc(Cl)cc1)c1cc([N+](=O)[O-])ccc1N1CCOCC1,-4.74,
COc1cc2c(cc1OC)C(c1ccc(OC)c(OC)c1OC)CC(=O)N2 (stereo not given),-0.252,
COc1cc(/C=C\C(=O)OCn2nnc3ccccc3c2=O)cc(OC)c1OC,-4.34,
COc1ccc(-c2noc(CSc3nc(N)c(-c4ccccc4)c(=O)[nH]3)n2)cc1OC,-0.927,
COc1cc(C2Nc3ccccc3C(=O)N2c2ccc(Cl)cc2)c(Cl)cc1OCC(=O)O (stereo not given),0.262,
COc1cccc(-c2nnc(Nc3nc4c(F)cccc4s3)o2)c1,37.5,
CCOC(=O)c1c(C)sc2c1N(C(C)=O)c1cc(Cl)ccc1S2,-1.47,
CC1C(=O)N2CCCc3cc(NC(=O)c4ccccc4Br)cc1c32 (stereo not given),-10.2,

Structure (SMILES),"activity change, negative = inhibition [%]",Potency
Cc1cc2nc(/C=C/c3cccnc3)[nH]c2cc1C,-2.38,
CCOc1ccc(Nc2cc(C)nc(-n3nc(C)cc3C)n2)cc1,-3.94,
O=C(O)c1ccc(CSc2nnc(-c3ccco3)o2)cc1,-0.305,
O=C(/C=C/c1ccccc1Cl)c1cccnc1,-0.735,
COc1ccccc1-c1nnc(Nc2nc3c(OC)cccc3s2)o1,14.5,
CCC1=Nc2cc(C(=O)NCc3ccco3)ccc2Sc2ccccc21,-2.12,
COc1ccccc1-n1cnc2cc(NCc3cccs3)ccc21,40.4,
ClCc1nc2ccccc2c2ccccc12,,13 µM (active)
CCOc1c(Br)cc(CNc2ccc3c(c2)OCCO3)cc1OC,-4.18,
COc1ccc(CCNc2oc(-c3ccc(OC)c(OC)c3)nc2P(=O)(OC)OC)cc1OC,0.113,
C=CCNc1ncnc2c1ncn2C1OC(CO)C(O)C1O (stereo not given),-1.82,
Cc1ccc(NC(=O)c2ccco2)c([N+](=O)[O-])c1,0.0255,
COC(=O)c1cccc(-n2sc3ccccc3c2=O)c1,-6.16,
CC(C)Oc1ccccc1C1CC(=O)Nc2cc3c(cc21)OCCO3 (stereo not given),-4.7,
NC(=S)N/N=C1\CC(c2ccc3c(c2)OCCCO3)Oc2ccc(F)cc21 (stereo not given),-4.5,
COc1ccc(C2=NC(C)(C)Cc3cc(OC)c(OC)cc32)cc1OC,0.417,
CC[C@]12c3[nH]c4cc(CCC(=O)N(C)C)ccc4c3CCN1C(=O)[C@@H](CC(=O)NCC13CC4CC(CC(C4)C1)C3)C[C@@H]2C(=O)N1CCN(C(=O)c2ccco2)CC1,-3.16,
Cc1cc(Cl)n2c(nc3ccccc32)c1C#N,-0.275,
CCCN1C(=O)C(=O)c2cc(Cl)ccc21,-8.1,
CCOC(=O)C1=C(O)c2ccccc2C(=O)/C1=C\c1ccc(CC)cc1,-7.74,
CCn1c(O)c(N=NC(=S)NCC2CCCO2)c2ccccc21 (stereo not given),,20.6 µM (active)
Cc1ccc(/C=N/NC(=O)c2n[nH]c3c2CCCC3)cc1,-1.46,
Cc1nc(NC(=S)Nc2ccccc2)sc1C,31.6,
COc1cc(OC)c(OC)cc1/C=C1\CCC/C(=C\c2cc(OC)c(OC)cc2OC)C1=O,-10.7,
Cc1cc(C)c2nc3sc(C(=O)N4CCOCC4)c(N)c3cc2c1,-8.28,
c1ccc(-c2cc(-c3nnc4n3N=C(c3ccc5ccccc5c3)CS4)[nH]n2)cc1,-4.31,
CCOc1cc(CNc2ccc3c(c2)OCCO3)cc(Br)c1OCC,-7.23,

Structure (SMILES),"activity change, negative = inhibition [%]",Potency
COc1ccc(/C=C/C(=O)c2cc(F)ccc2OC(=O)c2ccc(OC)c(OC)c2)cc1OC,-5.26,
Cc1ccc(NS(=O)(=O)c2cc(-c3n[nH]c(=O)c4ccccc34)ccc2C)cc1,-3.87,
Cc1cccc(N(C)S(=O)(=O)c2ccc(-c3cnc(C4CC4)o3)cc2)c1,-6.59,
CCCCC[C@H](O)/C=C/[C@@H]1[C@@H](C/C=C\CCCC(=O)O)[C@H]2CO[C@@H]1C2,-0.516,
COc1ccc(OC)c(C2C3=C(COC3=O)Nc3cc4c(cc32)OCO4)c1 (stereo not given),-1.69,
CCN1C(=O)C(O)(C2COC(C)(C)CC2=O)c2cc(Br)ccc21 (stereo not given),-6.91,
CN(CC(=O)O/N=C(\N)c1ccccn1)S(=O)(=O)c1cc(Cl)ccc1Cl,-0.248,
O=c1cc(-c2cccc(F)c2)[nH]c2ccccc12,-3.48,
O=C(COc1ccc(C(=O)c2ccc(F)cc2)cc1)NCc1ccc(F)cc1,-2.37,
Cc1ccc2nc(SCC(=O)Nc3cc(C(F)(F)F)ccc3N3CCOCC3)[nH]c2c1,-7.54,
Cc1cccc(C)c1NS(=O)(=O)c1ccc(-c2cnc(C3CC3)o2)cc1,-5.58,
COc1cc2c(cc1OC)-c1cc(NC3CCCC3)nc(=O)n1CC2,-0.848,
CCOc1ccc2c(c1)C(C)=CC(C)(C)N2S(=O)(=O)c1ccc(NC(C)=O)cc1,-3.37,
Cc1ccc(N=Nc2c(C)[nH]n(C(N)=S)c2=O)cc1,0.657,
COc1cc(Cc2nccc3cc(OC)c(OC)cc23)c(NC(C)=O)cc1OC,-0.252,
O=C(Nc1ccc(N2CCCC2)cc1)c1cc(Cl)ccc1Cl,-1.28,
Cc1ccccc1Nc1c(N)c(=O)oc2ccccc12,-0.754,
CC[C@]12c3[nH]c4cc(CCC(=O)N(C)C)ccc4c3CCN1C(=O)[C@@H](CC(=O)NC(C)(C)C)C[C@@H]2C(=O)N1CCN(C(=O)c2ccco2)CC1,-2.11,
CCOC(=O)c1ccc(-c2c(-c3cc(OC)c(OC)c(OC)c3)noc2C)cc1F,-3.94,
Cc1ccc2c(c1)C(=O)C(=O)N2CCOc1ccccc1,-2.23,
COc1ccc(CCNC(=O)Cn2c(=O)cnc3ccccc32)cc1,-0.695,
Cc1nnc(C)n1/N=C/c1cc2ccccc2nc1Cl,-2.19,
COC(=O)[C@@H]1[C@@H](C#N)C2(c3ccccc3-c3ccccc32)N(c2ccc(Cl)cc2)N1C#N,0.249,
CC1=CC(C)(C)N(S(=O)(=O)c2ccc(C)cc2)c2ccccc21,-3.65,
Cc1ccc(Nc2nc(-c3c(C)nc4ncccn34)cs2)cc1,-13,
CCOc1cc(C(=O)N/N=C/C(Br)=C/c2ccccc2)cc(OCC)c1OCC,-11.1,
COC(=O)Nc1nc(-c2ccccc2)c(C(=O)c2ccc(Cl)cc2)s1,-1.03,

Structure (SMILES),"activity change, negative = inhibition [%]",Potency
COc1ccc2c(c1)c(/C=N/Nc1nc3ccccc3[nH]1)c(C)n2C,-10,
COc1ccc(Nc2nc(-c3c(C)nc4ncccn34)cs2)cc1,-6.49,
CCN(CC)S(=O)(=O)c1ccc2c(c1)c(=O)c(C(=O)NCCc1ccc(OC)c(OC)c1)cn2C,-0.826,
COc1cccc(Nc2sc(C(=O)c3ccc(Cl)cc3)c(N)c2C(=O)NCc2ccc(C)cc2)c1,-1.56,
CC1=Nc2ccccc2/C1=C\c1sc(Nc2ccc(C)cc2)nc1O,-20.5,
Cc1cccc(NC(=O)c2ccc(C(=O)Nc3cccc(C)c3)nc2)c1,-0.935,
CCOc1ccccc1/C=N/Nc1nc2c(N)ncnc2n1[C@H]1O[C@@H](CO)[C@H](O)[C@@H]1O,0.035,
CCCCOc1ccc(Br)cc1/C(C)=N/NC1=NCCN1,-0.15,
Cc1cc(C)c(S(=O)(=O)Nc2ccc3c4c(cccc24)CC3)c(C)c1,-5.19,
CCOC(=S)SCC(=O)Nc1nc(-c2ccc(Br)cc2)cs1,-1.99,
CC(Oc1ccc(Br)cc1)c1nc2c3ccccc3nc(=S)n2[nH]1 (stereo not given),349,
Cc1ccc(Nc2nc(-c3c(C)nc4ccccn34)cs2)cc1,-3.78,
Clc1cncc(Cl)c1N/N=C/c1ccncc1,-4.45,
COc1ccc(/C=C/C(=O)c2cc(Br)ccc2OC(=O)c2ccco2)cc1OC,-26.8,
Cc1ccccc1NC(=S)N=Nc1c(O)n(C)c2ccc(S(=O)(=O)N3CCOCC3)cc12,-18.4,
Cc1cc(=O)c(C(=O)Nc2cccc(N3CCCC3=O)c2)nn1-c1ccccc1Cl,-0.879,
Cc1[nH]n(C(N)=S)c(=O)c1N=Nc1cccc(Cl)c1,,20.6 µM (active)
COc1ccccc1C(=O)Nc1ccccc1SC(=O)c1ccccc1OC,-25.4,
Cn1c(O)c(N=NC(=S)Nc2ccccc2F)c2cc(S(=O)(=O)N3CCOCC3)ccc21,,3.66 µM (active)
O=C1OCC2=C1C(c1ccc(F)cc1)c1cc3c(cc1N2)OCO3 (stereo not given),-4.57,
COc1ccc(-c2cc(C(F)(F)F)n3nc(C(=O)NCCCn4ccnc4)cc3n2)cc1,-0.239,
Nc1nc(SCc2nc(-c3ccccc3)no2)[nH]c(=O)c1-c1ccccc1,-0.0938,
CCO[C@H]1OC(C(=O)NCc2nc3ccccc3[nH]2)=C[C@@H](C2CC2)[C@@H]1CCCO,-0.732,
COc1ccc(C=C2c3ccccc3C(=O)c3ccccc32)c(OC)c1,-2.64,
